Bioassay records: PubChem, National Center for Advancing Translational Sciences (NCATS)
The list is not random: actives were taken first. Their share in the collection is about 19%.
CHX counter: counter-screen for Shiga toxin inhibitors: cycloheximide protein synthesis inhibition | cell reporter, cycloheximide protein synthesis inhibition counterscreen | max response, % | hit rate 12% among 300,000 | AID 2314; in the data active means max response mostly above about 13%, no sharp cut-off; inactive means mostly below about 14%; further: read at 38.3 µM for the half of the compounds with a filed dose
Pf growth 96h: P. falciparum growth inhibition at 96 hours; AID 504834; P. falciparum luciferase reporter growth, 96 h; hit rate 6.9% among 320,000; Potency, µM (highest dose often 28.7 µM), hits mostly inhibitors
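Infected RBCs, 2% Hct / 0.05% parasitemia final; luciferase-reporter P. falciparum; cpd 96 h, 37 C, 5% CO2; luciferase detection reagent; luminescence.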
Pf growth 48h: inhibits P. falciparum growth in the first generation, 48 h. hit rate 5.9% among 310,000. AID 504832. P. falciparum luciferase growth in erythrocytes, 48 h. Potency, µM (titrated, usually from 28.7 µM), hits mostly inhibitors
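In quantitative HTS format, infected erythrocytes bearing luciferase-reporter parasites were treated for a single generation at 37 C. Luminescence after adding detection reagent served as the growth measure.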
Marburg entry inh: inhibitors of Marburg virus binding or cell entry. Potency, µM (top dose mostly 37.8 µM), usual class: inhibitors. hit rate 1.8% among 300,000. Marburg virus pseudotyped entry inhibition, cell reporter; calls by dose curve; tested in HEK293 cells
LASV entry inh: blocks Lassa virus binding to or entry into cells; Lassa virus pseudotype entry inhibition, cell reporter; Potency, µM (series often up to 37.9 µM), most hits filed as inhibitors; hit rate 1.2% among 300,000; AID 540256; calls by dose curve; tested in HEK293 cells; further: nearly all actives have a fitted effect of over 50% in size
Shiga toxin inh: blocks Shiga toxin action in Vero cells; inhibition, % at 38.7 µM; Vero cells, Shiga toxin protein synthesis inhibition reporter; hit rate 9.2% among 290,000; AID 2315; in the data active means inhibition mostly above about 28%, no sharp cut-off; inactive means mostly below about 43%
A number is an active result; ! = not active in a repeat. Unless noted, the call rests on the fitted dose curve; in most records, active means well fitted inhibition curve with a large enough effect; inconclusive means small, poorly fitted or top-dose-only effect, or another doubt; inactive means no such curve, though single readings can be large or run the other way.

COc1ccccc1C(=O)O/N=C1/CCCc2c1ccc(OC)c2[N+](=O)[O-] was read as CHX counter inactive, Pf growth 96h inactive, Pf growth 48h inactive, Marburg entry inh inconclusive, LASV entry inh inactive and Shiga toxin inh inactive.
`Cc1ccc(-c2nn3c(C)nnc3s2)cc1NC(=O)c1cccs1` gave CHX counter inactive, Pf growth 48h inconclusive, Marburg entry inh inactive, LASV entry inh inactive and Shiga toxin inh inactive.
Screening CC(C)CC(=O)Nc1ccc2ccccc2c1 returned CHX counter inactive, Pf growth 96h inactive, Pf growth 48h inactive, Marburg entry inh inactive, LASV entry inh inactive and Shiga toxin inh 92.3!.
For Cc1cc(C(=O)N/N=C/c2cccc(Cl)c2Cl)no1 the results were CHX counter 37.9, Pf growth 48h inactive, Marburg entry inh inconclusive, LASV entry inh inactive and Shiga toxin inh 76.2.
`Cc1cc(C(=O)COC(=O)c2cccc(S(=O)(=O)N(C)C)c2)c(C)n1CC1CCCO1` (stereo not given) gave Pf growth 96h inactive, Pf growth 48h inactive, Marburg entry inh inactive and LASV entry inh inactive.
CN(C)CCO[C@@H](c1ccc(Cl)cc1)c1ccccn1 was read as CHX counter inactive, Pf growth 96h inconclusive, Pf growth 48h inactive and Shiga toxin inh inactive.
Screening CC(C)c1ccc(Nc2nc(Cl)nc(Cl)n2)cc1 returned CHX counter inactive, Pf growth 96h inactive and Pf growth 48h inactive.
`Cn1c(=O)c2c(nc(NCCNC(=O)c3ccco3)n2Cc2ccc(F)cc2)n(C)c1=O` gave CHX counter inactive, Pf growth 96h inactive, Pf growth 48h inconclusive, Marburg entry inh inactive, LASV entry inh inconclusive and Shiga toxin inh inactive.
For O=c1c2ccccc2[nH]c(=S)n1-c1ccc2c(c1)OCCO2 the results were CHX counter 44.8, Pf growth 96h inconclusive, Pf growth 48h inconclusive and Shiga toxin inh 99.0.
Screening CCN(Cc1ccc(OC)c(F)c1)C(C)C(=O)Nc1ccc(S(=O)(=O)N2CCCC2)cc1 (stereo not given) returned Pf growth 96h inconclusive and Pf growth 48h 10µM.
Cc1ccccc1CS(=O)(=O)c1cn(CC(=O)N2CCC(C)CC2)c2ccccc12 was read as CHX counter inactive, Pf growth 96h inconclusive, Pf growth 48h inconclusive, Marburg entry inh inactive, LASV entry inh inactive and Shiga toxin inh inactive.
Cc1ccc(C(=O)Nc2ccccc2C(=O)Nc2ccccn2)cc1Cl was read as CHX counter inactive, Pf growth 96h inconclusive, Pf growth 48h inactive, Marburg entry inh 12.6µM, LASV entry inh inactive and Shiga toxin inh inactive.
For Cc1nc(NC(=O)c2cc3ccccc3o2)sc1C the results were CHX counter 37, Pf growth 96h inconclusive, Pf growth 48h inactive, Marburg entry inh inconclusive, LASV entry inh inconclusive and Shiga toxin inh inactive.
`CCc1ccnc(NC(=O)NS(=O)(=O)c2ccc(C)cc2)c1` gave CHX counter 16, Pf growth 96h inactive, Pf growth 48h inactive, Marburg entry inh inconclusive, LASV entry inh inactive and Shiga toxin inh inactive.
For CCCOc1ccc(NC(=O)CC2C(=O)N(c3ccc(C)cc3)C(=O)N2CCc2ccncc2)cc1 (stereo not given) the results were LASV entry inh inactive.
`COc1ccc(NC(=O)CN(C)C(=O)c2cc3c(s2)CCCCC3)cc1` gave CHX counter inactive, Pf growth 96h inactive, Pf growth 48h inactive, Marburg entry inh inactive, LASV entry inh inactive and Shiga toxin inh inactive.
Screening CCC(C)Cn1c(COc2ccc(OC)cc2)nc2ccccc21 (stereo not given) returned Marburg entry inh inactive and LASV entry inh inactive.
`O=C(CSc1nnc(-c2ccco2)n1Cc1ccccc1)c1ccccc1` gave CHX counter 38.3, Pf growth 96h inconclusive, Pf growth 48h inactive, Marburg entry inh inconclusive, LASV entry inh inactive and Shiga toxin inh 72.0.
`O=C(CCN1C(=O)/C(=C\C=C\c2ccccc2)SC1=S)Nc1ccccc1C(=O)O` gave CHX counter inactive, Pf growth 96h 9.28µM, Pf growth 48h inactive and Shiga toxin inh inactive.
`C=CCNc1nc(-c2ccccc2)c(C(=O)OCC)cc1C#N` gave CHX counter inactive, Pf growth 96h inconclusive, Pf growth 48h inconclusive, Marburg entry inh inconclusive, LASV entry inh inconclusive and Shiga toxin inh inactive.
`N#CCCN1CCN(C(=S)c2ccc(-c3ccc(Cl)c(Cl)c3)o2)CC1` gave CHX counter inactive, Pf growth 96h inactive, Pf growth 48h inactive, Marburg entry inh 14µM, LASV entry inh 20µM and Shiga toxin inh inactive.
For CSc1ccccc1NC(=S)NC1CCCCC1 the results were CHX counter inactive, Pf growth 96h inconclusive, Pf growth 48h inactive, Marburg entry inh inactive, LASV entry inh inactive and Shiga toxin inh inactive.
For NC(=O)COC(=O)c1ccccc1Nc1ccc(SC(F)F)cc1 the results were CHX counter 14, Pf growth 96h inactive, Pf growth 48h inactive, Marburg entry inh inconclusive, LASV entry inh inconclusive and Shiga toxin inh inactive.
For CC(=O)N(c1ccc2oc(=O)sc2c1)S(=O)(=O)c1ccccc1 the results were CHX counter inactive, Pf growth 96h inactive, Pf growth 48h inactive, Marburg entry inh inactive, LASV entry inh inactive and Shiga toxin inh inactive.
`O=C(CCCc1ccccc1)Nc1ccc2c(c1)OCCO2` gave CHX counter 36, Pf growth 96h inactive, Pf growth 48h inactive, Marburg entry inh inconclusive, LASV entry inh 8.9µM and Shiga toxin inh 66.
Screening COC(=O)N/N=C/c1ccc(-c2cccc(Cl)c2)o1 returned CHX counter 33, Pf growth 96h inactive, Pf growth 48h inactive, Marburg entry inh inactive, LASV entry inh inactive and Shiga toxin inh 55.
For Cc1ccc(SCC(=O)OCc2csc(CC(=O)Nc3ccccc3C)n2)cc1C the results were Pf growth 96h inactive and Pf growth 48h inconclusive.
`COc1ccccc1N1CCN(S(=O)(=O)c2c(C)sc3ncn(CC(=O)NCCN(C)C)c(=O)c23)CC1` gave CHX counter inactive, Pf growth 96h inactive, Pf growth 48h inactive, Marburg entry inh inactive, LASV entry inh inactive and Shiga toxin inh inactive.
`CC1C(c2ccccc2)N(C)CCC12NC(=O)NC2=O` (stereo not given) gave CHX counter inactive, Pf growth 96h inactive, Pf growth 48h inactive, Marburg entry inh inactive, LASV entry inh inactive and Shiga toxin inh inactive.
O=C(CN1CCOCC1)Nc1ccccc1Sc1ccccc1 was read as CHX counter inactive, Pf growth 96h inactive, Pf growth 48h inactive, Marburg entry inh inactive, LASV entry inh inactive and Shiga toxin inh inactive.
`CCC(C)Sc1ccc(-c2nc3ccc(C)cn3c2NC2CCCCC2)cc1` (stereo not given) gave Pf growth 96h inconclusive and Pf growth 48h 12µM.
Screening CCCCCC(C(=O)O)C(C)CC(=O)NC1CCCCC1 (stereo not given) returned CHX counter inactive, Pf growth 96h 13.1µM, Pf growth 48h inactive, Marburg entry inh inactive, LASV entry inh inactive and Shiga toxin inh inactive.
